{"source": "PubChem BioAssay AID720650", "about": "(Broad Institute, 2013)", "note": "Values without a mark were called inactive. Activity calls are given as the source filed them. How the calls were made is not given here.", "data": [{"assay": "C difficile toxins, biochemical counterscreen, UDPG substrate absence, confirmatory dose response (AID 720650)", "settings": "series mostly up to 19.5 µM; activity change, negative = inhibition: at the top concentration", "units": {"activity change, negative = inhibition": "%"}, "values": [{"smiles": "O=C1NC(=O)/C(=C/c2ccc(O)cc2)S1", "AC50": "8.69 µM (active)"}, {"smiles": "O=C(Nc1ccc(O)cc1)/C(=C\\c1ccncc1)NC(=O)c1ccccc1", "AC50": "11.8 µM (active)"}, {"smiles": "Cc1ccc(S(=O)(=O)Oc2ccccc2/C=C2/SC(=O)NC2=O)cc1", "activity change, negative = inhibition": 8.66}, {"smiles": "COc1ccc(Cl)cc1NC(=S)NC1CCCC1", "activity change, negative = inhibition": -4.37}, {"smiles": "Cc1cc(C(=O)NNc2ccc(C)c(C)c2)no1", "AC50": "0.287 µM (active)"}, {"smiles": "CS(=O)(=O)N(CC(=O)Nc1ccc(S(=O)(=O)N2CCOCC2)cc1)c1ccccc1Br", "activity change, negative = inhibition": -6.84}, {"smiles": "Cc1cc(N/N=C/c2ccncc2)nc2ccccc12", "activity change, negative = inhibition": -3.14}, {"smiles": "O=C(C[C@@H]1CC[C@H]2[C@@H](COC[C@@H](O)CN2C(=O)c2ccccn2)O1)NC1CCC1", "activity change, negative = inhibition": -1.73}, {"smiles": "O=C(Nc1cc(S(=O)(=O)N2CCOCC2)ccc1N1CCOCC1)c1ccccc1Cl", "AC50": "> 39 µM"}, {"smiles": "CCc1ccc(NC(=O)C2=CC(c3ccc(OC)cc3)=NS(=O)(=O)N2C)cc1", "activity change, negative = inhibition": -6.94}, {"smiles": "Cc1ccc(C)c2nc(Cl)c(C3NC(=O)c4ccccc4N3)cc12", "note": "(centres undefined)", "activity change, negative = inhibition": -4.37}, {"smiles": "COc1ccc(Cl)cc1NC(=O)CSc1nnc(-c2ccco2)o1", "AC50": "> 39 µM"}, {"smiles": "COc1cc(OC)cc(C(=O)NNC(=O)CN2C(=O)NC(C)(c3ccc(C)cc3)C2=O)c1", "note": "(centres undefined)", "activity change, negative = inhibition": -2.29}, {"smiles": "CCCCNC(=O)C1CCN(S(=O)(=O)c2c(C)noc2/C=C\\c2ccc(OC)cc2)CC1", "AC50": "inactive"}, {"smiles": "O=C(C[C@H]1CC[C@H]2[C@@H](COC[C@@H](O)CN2Cc2ccccc2)O1)NCCc1ccccc1", "activity change, negative = inhibition": -12.5}, {"smiles": "O=C(COc1ccc2ccc(=O)oc2c1)NCCN1CCOCC1", "activity change, negative = inhibition": -11.5}, {"smiles": "O=C1COc2ccc(C(=O)COC(=O)CNS(=O)(=O)c3cccc(F)c3)cc2N1", "activity change, negative = inhibition": -7.12}, {"smiles": "COCC#Cc1ccc2c(c1)O[C@@H](CN(C)C(=O)CC1CC1)[C@H](C)CN([C@@H](C)CO)S2(=O)=O", "activity change, negative = inhibition": -7.14}, {"smiles": "O=C(C[C@H]1C[C@H]2c3cc(NC(=O)c4ccc5c(c4)OCO5)ccc3O[C@H]2[C@H](CO)O1)NCc1cccc(F)c1", "activity change, negative = inhibition": -11.6}, {"smiles": "CC(C)NC(=O)N1CC[C@@H]2[C@@H](CO)N(C)c3ccc(-c4ccc(F)cc4)cc3[C@@H]21", "AC50": "4.11 µM (active)"}, {"smiles": "CC(C)(C)c1cc(Cl)c(O)c(NC(=S)NC(=O)c2cccnc2)c1", "activity change, negative = inhibition": 10.9}, {"smiles": "CN1C(=O)c2cc(NC(=O)c3cccc(F)c3)ccc2OC[C@@H]2O[C@@H](CC(=O)NCC3CCCCC3)CC[C@@H]21", "activity change, negative = inhibition": -1.51}, {"smiles": "COc1cc2c(cc1O)CC[n+]1cc3c(OC)c(OC)ccc3cc1-2", "AC50": "> 39 µM"}, {"smiles": "CCCCc1[nH]c(=O)c(C#N)c2c1CCCC2", "activity change, negative = inhibition": -12.9}, {"smiles": "O=C(NCc1cc(C(F)(F)F)cc(C(F)(F)F)c1)C1CC(c2c(Cl)cccc2Cl)=NO1", "note": "(centres undefined)", "activity change, negative = inhibition": 0.624}, {"smiles": "Oc1ccc(-c2cn3ccccc3n2)cc1", "AC50": "4.42 µM (active)"}, {"smiles": "CCn1cc(C(=O)O)c(=O)c2cc(F)c(N3CCN(C(=S)NC(=O)c4ccccc4Br)CC3)cc21", "activity change, negative = inhibition": -9.77}, {"smiles": "Cc1ccc2c(c1)-c1c(cnn1CC(=O)NC(C)CCc1ccco1)CO2", "note": "(centres undefined)", "activity change, negative = inhibition": -12.6}, {"smiles": "Cc1ccc(NCCN(C)C)c2c(=O)c3cc(O)ccc3sc12", "AC50": "5.2 µM (active)"}, {"smiles": "COc1ccc(/C=C/c2onc(C)c2S(=O)(=O)N2CCC(C(=O)N3CCCCCC3)CC2)cc1", "activity change, negative = inhibition": 6.66}, {"smiles": "Cc1cccc(OCCC(=O)NCC(=O)Nc2cccc(C)c2C)c1", "AC50": "16.4 µM (active)"}, {"smiles": "O=C(N/N=C/c1ccc(O)c(O)c1)C1CC1", "AC50": "> 39 µM"}, {"smiles": "COc1ccc(C2=NS(=O)(=O)N(C)C(C(=O)N3CCc4ccccc4C3)=C2)cc1OC", "activity change, negative = inhibition": -17}, {"smiles": "O=[N+]([O-])c1ccc(/C=C/c2ccc3ccccc3n2)cc1", "activity change, negative = inhibition": -8.36}, {"smiles": "Cc1cc(C)c(NS(=O)(=O)c2cccc3cccnc23)c(C)c1", "activity change, negative = inhibition": -8.44}, {"smiles": "COc1ccc(/C=C/c2nc3ccccc3n2C)cc1", "AC50": "> 39 µM"}, {"smiles": "CN1c2ccc(-c3ccccc3)cc2[C@@H]2[C@@H](CCN2C(=O)CN2CCOCC2)[C@@H]1CO", "AC50": "7.03 µM (active)"}, {"smiles": "O=C(C[C@@H]1C[C@H]2c3cc(NC(=O)c4ccc5c(c4)OCO5)ccc3O[C@H]2[C@H](CO)O1)NCc1cccc(F)c1", "activity change, negative = inhibition": -1.94}, {"smiles": "CNC(=O)C1CCN(S(=O)(=O)c2c(C)noc2/C=C/c2cccc(OC)c2)CC1", "activity change, negative = inhibition": -5.22}]}]}
